Results published in PubChem BioAssay (EPA / NIEHS).
Results filed as inconclusive are left out. The source made the active and inactive calls. Rule for the calls, unless noted: active = hit-call score of the fitted dose curve at least 0.9, where 1 is the maximum; inconclusive = response in the unintended direction; inactive = score below 0.9.

Columns and labels:
[1] = test system: Thyroperoxidase (TPO), gene 54314; assay: CCTE_Simmons_AUR_rTPO: CCTE's Amplex UltraRed Assay for Thyroperoxidase (TPO) Inhibition, Simmons Lab (AID 2283662);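 for AC50: potency for loss of signal meaning inhibition of peroxidase activity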
Outline: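 Cell-free peroxidase activity assay using rat thyroid gland microsomes with excess H2O2 (300 uM) and 25 uM Amplex UltraRed. Compounds tested from 5 nM to 87.5 uM; fluorescence measured after 30 min at 37C, analysed relative to DMSO baseline.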

[2] = CCTE_Simmons_CellTiterGLO_HEK293T: Viability Assessment in CCTE's Assays for Thyroperoxidase (TPO) Inhibition, Simmons Lab (AID 2283665);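 for AC50: cells exposed to compound for 24 h before readout; actives reduce ATP signal below DMSO vehicle meaning cytotoxicity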
Outline: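 Cells were seeded overnight, then exposed to an eight-point series up to 87.5 uM final for 24 hours. CellTiter-Glo reagent was added and luminescence read after 20 min, giving ATP-based viability versus DMSO.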

[3] = Tanguay_ZF_120hpf_TR_legacy: (Legacy) Oregon State University Tanguay Lab 120 Hour Post-fertilization zebrafish Assay for Touch Response (AID 2283667)
Outline: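 Readout is presence or absence of touch response in 120 hpf zebrafish larvae, assessed by brightfield observation after continuous static exposure at 28C. Final vehicle was 0.64% (vol/vol) DMSO.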

[4] = read-out: organic anion transporter (SLCO1B1), SLCO1B1 (gene 10599); assay: CLD_SLCO1B1_6hr: CellzDirect (CLD) Gene Expression Assay for organic anion transporter (SLCO1B1) at 6 hours (AID 2283668);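 note: active means mRNA induction above DMSO baseline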
Outline: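 SLCO1B1 mRNA induction measured 6 h after dosing by quantitative nuclease protection with chemiluminescent read-out, in human primary hepatocyte cultures given chemicals at several concentrations (vehicle 0.2% DMSO). Increase over DMSO baseline fitted; morphology-based cytotoxicity annotated yes/no.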

[5] = read-out: glucuronosyltransferase (UGT1A1), UGT1A1 (gene 54658); assay: CLD_UGT1A1_6hr: CellzDirect (CLD) Gene Expression Assay for glucuronosyltransferase (UGT1A1) at 6 hours (AID 2283672)
Outline: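 UGT1A1 mRNA induction, read by quantitative nuclease protection assay, 6 h after dosing primary human hepatocytes (two donors, 0.2% DMSO vehicle). Gain of signal fitted relative to vehicle.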

[6] = read-out: xenobiotic metabolism (CYP1A1), CYP1A1 (gene 1543); assay: CLD_CYP1A1_24hr: CellzDirect (CLD) Gene Expression Assay for xenobiotic metabolism (CYP1A1) at 24 hours (AID 2283673);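 note: CYP1A1 mRNA level by quantitative nuclease protection with chemiluminescence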
Outline: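 Transcript levels were read at 24 h by qNPA chemiluminescence in human liver primary cells. Cells got daily fresh dosing at multiple concentrations (vehicle 0.2% DMSO). Induction fitted upward against DMSO; phase-contrast cytotoxicity annotated.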

[7] = read-out: ABC Transporter (ABCB11), ABCB11 (gene 8647); assay: CLD_ABCB11_6hr: CellzDirect (CLD) Gene Expression Assay for ABC Transporter (ABCB11) at 6 hours (AID 2283675);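 note: hits raise ABCB11 mRNA level so AC50 marks induction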
Outline: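 Read-out was ABCB11 mRNA gain of signal by quantitative nuclease protection assay, relative to 0.2% DMSO vehicle, 6 h post-dose. Cells were primary human hepatocytes from two donors, treated across multiple concentrations; phase-contrast cytotoxicity noted yes/no.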

[8] = CLD_ACTIN_6hr: CellzDirect (CLD) Gene Expression Assay for Baseline Control (Actin) at 6 hours (AID 2283676);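 note: active means increased actin mRNA relative to DMSO vehicle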
Outline: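 Baseline actin transcript level measured by qNPA (S1 nuclease protection, chemiluminescence) in human hepatocyte cultures 6 h after chemical exposure; 0.2% DMSO vehicle as reference, cytotoxicity noted from morphology.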

[9] = CCTE_Padilla_ZF_144hpf_TERATOSCORE: (Legacy) CCTE's 144 Hour Post-fertilization zebrafish Assay Teratoscore, Padilla Lab (AID 2283679; active = hit-call score of the fitted dose curve at least 0.9, where 1 is the maximum; inactive = score below 0.9;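 for AC50: zebrafish embryos with chorions exposed by immersion from 6-8 hpf to 5 dpf with daily renewal; teratogenicity score from eye scoring of death hatching and malformations at 144 hpf; higher score means more developmental defects relative to DMSO baseline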)
Outline: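 Larvae scored by eye at 144 hpf for death, hatching and malformations after a day in clean Hanks'. Before that, daily-renewed exposure at 80 uM (0.4% DMSO, 26C) from roughly 6-8 hpf through 5 dpf, 4 embryos per chemical.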

[10] = read-out: Glyceraldehyde-3-phosphate dehydrogenase (Homo sapiens) (UniProt P04406); assay: CLD_GAPDH_6hr: CellzDirect (CLD) Gene Expression Assay for Baseline Control (Glyceraldehyde 3-phosphate dehydrogenase) at 6 hours (AID 2283681);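 note: active means increased signal relative to DMSO vehicle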
Outline: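 GAPDH baseline-control readout from qNPA (S1 nuclease digestion, probe hybridization, chemiluminescence) in lysates of cultured human hepatocytes harvested 6 h post-dosing. Chemicals tested at multiple concentrations versus 0.2% DMSO vehicle; microscopy-based cytotoxicity flagged yes/no.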

[11] = read-out: HMG-CoA synthase (HMGCS2), HMGCS2 (gene 3158); assay: CLD_HMGCS2_6hr: CellzDirect (CLD) Gene Expression Assay for HMG-CoA synthase (HMGCS2) at 6 hours (AID 2283682);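 note: actives raise HMGCS2 transcript above the 0.2% DMSO vehicle baseline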
Outline: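 HMGCS2 transcript induction read by quantitative nuclease protection with chemiluminescence, 6 h after dosing of primary human hepatocytes. Baseline was 0.2% DMSO vehicle; phase-contrast morphology gave a yes/no cytotoxicity annotation.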

[12] = read-out: ABC Transporter (ABCB1), ABCB1 (gene 5243); assay: CLD_ABCB1_24hr: CellzDirect (CLD) Gene Expression Assay for ABC Transporter (ABCB1) at 24 hours (AID 2283684);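 for AC50: potency for increase in ABCB1 mRNA relative to DMSO vehicle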
Outline: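 ABCB1 mRNA induction versus 0.2% DMSO vehicle was read by qNPA chemiluminescence at 24 h. Cultured human hepatocytes from two donor preparations received daily fresh dosing, and phase-contrast cytotoxicity calls were annotated alongside the data.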

[13] = read-out: xenobiotic metabolism (CYP1A2), CYP1A2 (gene 1544); assay: CLD_CYP1A2_6hr: CellzDirect (CLD) Gene Expression Assay for xenobiotic metabolism (CYP1A2) at 6 hours (AID 2283663);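 for AC50: potency is for induction meaning a rise in mRNA above DMSO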
Outline: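 mRNA levels quantified by quantitative nuclease protection assay with chemiluminescence, 6 h after dosing human primary hepatocyte cultures (two donors) across several concentrations, vehicle 0.2% DMSO. Induction fitted upward versus DMSO; phase-contrast cytotoxicity annotated.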

[14] = CLD_ACTIN_24hr: CellzDirect (CLD) Gene Expression Assay for Baseline Control (Actin) at 24 hours (AID 2283670)
Outline: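 This 24 h qNPA (S1 nuclease protection, chemiluminescence) actin transcript readout in cultured human liver primary cells serves as baseline control. Signal is fitted upward relative to 0.2% DMSO; chemicals tested at multiple concentrations across two donor preparations.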

[15] = read-out: Cytochrome P450 2B6 (Homo sapiens) (UniProt P20813); assay: CLD_CYP2B6_6hr: CellzDirect (CLD) Gene Expression Assay for xenobiotic metabolism (CYP2B6) at 6 hours (AID 2283677);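 note: actives raise CYP2B6 transcript above DMSO baseline so AC50 marks an inducer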
Outline: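 CYP2B6 transcript levels, read by chemiluminescent qNPA, were fitted for increase versus DMSO baseline; cultured human liver hepatocytes from two donor preparations were harvested 6 h after exposure to test chemicals at multiple concentrations.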

[16] = read-out: Cytochrome P450 3A4 (Homo sapiens) (UniProt P08684); assay: CLD_CYP3A4_6hr: CellzDirect (CLD) Gene Expression Assay for xenobiotic metabolism (CYP3A4) at 6 hours (AID 2283680)
Outline: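 CYP3A4 mRNA induction, 6 h after dosing of cultured primary human hepatocytes from two donors, read by quantitative nuclease protection (qNPA, chemiluminescence). Vehicle 0.2% DMSO as baseline; morphology-based cytotoxicity annotated yes/no.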

[17] = read-out: alkyl and aryl transferase (GSTA2), GSTA2 (gene 2939); assay: CLD_GSTA2_6hr: CellzDirect (CLD) Gene Expression Assay for alkyl and aryl transferase (GSTA2) at 6 hours (AID 2283666)
Outline: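 GSTA2 transcript induction at 6 h, quantified by nuclease protection (qNPA) with chemiluminescent detection, in human liver primary hepatocytes exposed to several compound concentrations with 0.2% DMSO as baseline; phase-contrast morphology annotated apparent cytotoxicity.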

[18] = read-out: xenobiotic metabolism (CYP1A2), CYP1A2 (gene 1544); assay: CLD_CYP1A2_24hr: CellzDirect (CLD) Gene Expression Assay for xenobiotic metabolism (CYP1A2) at 24 hours (AID 2283683)
Outline: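 CYP1A2 mRNA induction measured by quantitative nuclease protection (chemiluminescent) in human primary hepatocytes 24 h after multi-concentration chemical dosing with daily fresh solutions. DMSO (0.2%) baseline; positive-direction fitting; morphology-based cytotoxicity noted.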

[19] = read-out: sulfotransferase (SULT2A), SULT2A1 (gene 6822); assay: CLD_SULT2A_6hr: CellzDirect (CLD) Gene Expression Assay for sulfotransferase (SULT2A) at 6 hours (AID 2283669);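 note: hits raise transcript level above the DMSO vehicle baseline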
Outline: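 Measured 6 h after dosing, SULT2A1 mRNA in human hepatocyte lysates was quantified by S1 nuclease protection with chemiluminescent detection. Increases fitted against 0.2% DMSO vehicle baseline; phase-contrast cytotoxicity recorded yes/no.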

[20] = read-out: Cytochrome P450 (CYP24A1_1), CYP24A1 (gene 1591); assay: LTEA_HepaRG_CYP24A1_1: Life Technologies and Expression Analysis (LTEA) Assay for Cytochrome P450 (CYP24A1_1) using HepaRG (AID 2283671; active = hit-call score of the fitted dose curve at least 0.9, where 1 is the maximum; inactive = score below 0.9); settings: mRNA level, 48 h; actives raise or lower the signal
Outline: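 Cultures of human HepaRG were treated in duplicate for 48 h (0.5% DMSO vehicle, highest dose 100 uM). CYP24A1 mRNA by qRT-PCR, normalized to ACTB, GAPDH, POLR2A.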

Measured: AC50

Chain of Glyceraldehyde-3-phosphate dehydrogenase (Homo sapiens) (P04406 whole entry, looked up): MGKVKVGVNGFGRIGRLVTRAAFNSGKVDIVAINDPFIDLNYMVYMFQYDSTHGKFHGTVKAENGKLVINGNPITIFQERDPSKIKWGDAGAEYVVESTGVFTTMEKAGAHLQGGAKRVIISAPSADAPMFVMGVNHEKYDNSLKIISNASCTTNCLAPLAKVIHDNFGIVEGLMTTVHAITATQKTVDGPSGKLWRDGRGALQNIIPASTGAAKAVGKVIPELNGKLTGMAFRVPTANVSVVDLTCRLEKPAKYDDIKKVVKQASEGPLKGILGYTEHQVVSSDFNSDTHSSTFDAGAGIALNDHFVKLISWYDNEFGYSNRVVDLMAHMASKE
Chain of Cytochrome P450 3A4 (Homo sapiens) (P08684 whole entry, looked up): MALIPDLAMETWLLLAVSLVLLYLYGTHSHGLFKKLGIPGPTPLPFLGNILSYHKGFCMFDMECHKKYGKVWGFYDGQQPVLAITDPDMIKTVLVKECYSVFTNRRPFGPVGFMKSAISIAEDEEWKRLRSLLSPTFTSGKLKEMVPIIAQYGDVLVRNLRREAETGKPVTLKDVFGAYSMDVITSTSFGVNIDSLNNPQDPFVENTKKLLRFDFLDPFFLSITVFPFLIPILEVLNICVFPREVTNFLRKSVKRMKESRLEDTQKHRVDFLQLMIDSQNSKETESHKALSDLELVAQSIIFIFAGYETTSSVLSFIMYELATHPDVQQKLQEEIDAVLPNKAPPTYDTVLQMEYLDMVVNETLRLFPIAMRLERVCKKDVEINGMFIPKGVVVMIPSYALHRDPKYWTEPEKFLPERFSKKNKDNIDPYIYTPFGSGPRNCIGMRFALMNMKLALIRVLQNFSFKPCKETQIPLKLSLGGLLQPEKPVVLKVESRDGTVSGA

C=C(C)[C@H]1Cc2c(ccc3c2O[C@@H]2COc4cc(OC)c(OC)cc4[C@@H]2C3=O)O1
inactive: [2] | [3] | [4] | [5] | [7] | [8] | [10] | [11] | [12]
active: [1] 26.5 µM | [6] 3.38 µM | [9] 0.000155 µM

CSC1=N[C@@](C)(c2ccccc2)C(=O)N1Nc1ccccc1
active: [1] 25.7 µM | [15] 1.88 µM | [9] 3.03 µM
inactive: [13] | [2] | [3] | [14] | [5] | [8] | [16] | [11] | [12]

CC(C)N(C(=O)SCC(Cl)=C(Cl)Cl)C(C)C
active: [15] 5.4 µM | [9] 32.7 µM | [12] 35.3 µM
inactive: [13] | [17] | [3] | [4] | [5] | [7] | [8] | [16] | [18]

COP(=O)(OC)OC(Br)C(Cl)(Cl)Br (configuration not stated)
inactive: [13] | [3] | [4] | [19] | [14] | [5] | [6] | [7] | [15] | [10] | [11] | [12]
active: [9] 16.7 µM

N#CSCSC#N
active: [1] 2.75 µM | [2] 9.47 µM | [9] 5.18 µM
inactive: [13] | [4] | [19] | [14] | [5] | [6] | [7] | [8] | [15] | [10] | [11] | [12]

CCC(=NOC/C=C/Cl)C1=C(O)CC(C2CCOCC2)CC1=O (configuration not stated)
inactive: [1] | [13] | [2] | [17] | [4] | [14] | [5] | [8] | [15] | [9] | [11] | [12]

CCOP(=O)(SC(C)CC)N1CCSC1=O (configuration not stated)
inactive: [2] | [3] | [4] | [5] | [7] | [8] | [9] | [18] | [12]
active: [1] 43.8 µM | [15] 3.89 µM | [16] 8.82 µM

CCOP(=S)(OCC)Oc1cc(C)nc(C(C)C)n1
active: [1] 14.4 µM | [13] 0.589 µM | [2] 83.2 µM | [15] 1.96 µM | [9] 62.7 µM | [18] 7.6 µM
inactive: [3] | [4] | [19] | [5] | [7] | [8] | [16] | [11] | [12]

CC1(C(=O)Nc2ccc(O)c(Cl)c2Cl)CCCCC1
inactive: [1] | [3] | [14] | [20] | [5] | [7] | [15] | [16] | [11] | [12]
active: [2] 82.2 µM | [9] 10.1 µM

CSc1nc(NC(C)C)nc(NC(C)C)n1
active: [6] 6.14 µM | [15] 4.01 µM | [9] 132 µM
inactive: [13] | [3] | [4] | [20] | [5] | [16] | [12]

CCCSP(=O)(OCC)Oc1ccc(Br)cc1Cl (configuration not stated)
inactive: [13] | [3] | [4] | [5] | [12]
active: [1] 15.6 µM | [2] 41.5 µM | [15] 3.75 µM | [9] 8.79 µM | [16] 3.52 µM

CCOP(=S)(OCC)OC(Cl)C(Cl)(Cl)Cl (configuration not stated)
inactive: [13] | [4] | [5] | [7] | [8] | [11] | [12]
active: [1] 3.97 µM | [2] 64.7 µM | [15] 0.833 µM | [9] 4.82 µM | [16] 10.5 µM

COP(=O)(NC(C)=O)SC (configuration not stated)
active: [1] 31.8 µM
inactive: [13] | [2] | [3] | [4] | [14] | [5] | [8] | [9] | [16] | [12]

CCC(CC)Nc1c([N+](=O)[O-])cc(C)c(C)c1[N+](=O)[O-]
inactive: [13] | [3] | [4] | [5] | [7] | [11]
active: [15] 3.47 µM | [9] 24.2 µM | [18] 33.4 µM

CC[C@H](C)[C@H]1O[C@]2(C=C[C@@H]1C)C[C@@H]1C[C@@H](C/C=C(\C)[C@@H](O[C@H]3C[C@H](OC)[C@@H](O[C@H]4C[C@H](OC)[C@@H](NC)[C@H](C)O4)[C@H](C)O3)[C@@H](C)/C=C/C=C3\CO[C@@H]4[C@H](O)C(C)=C[C@@H](C(=O)O1)[C@]34O)O2
inactive: [14] | [20] | [5] | [7] | [8] | [16] | [11] | [12]
active: [13] 10.5 µM | [3] 47.9 nM | [4] 30.7 µM | [9] 3.41 µM

CCOP(=O)(NC(C)C)Oc1ccc(SC)c(C)c1 (configuration not stated)
active: [13] 4.22 µM | [15] 3.13 µM | [9] 50.3 µM
inactive: [1] | [3] | [4] | [5] | [16]
